The supplement of paper PMC13380429

Experiments:
[1] = system: Vero E6 infected with SARS-CoV-2; assay: morphology score (similarity to uninfected cells); higher = more like uninfected cells; settings: 24 h
[2] = system: Vero E6 infected with SARS-CoV-2; assay: SARS-CoV-2 infection rate relative to infected DMSO; higher = more infection, active = 60 or less; settings: 24 h

| SMILES | morphology score [1] | SARS-CoV-2 infection rate [2] |
| --- | --- | --- |
| C[C@@H]1C[C@H]2[C@@H]3CCC4=CC(=O)C=C[C@]4(C)[C@@]3(F)[C@@H](O)C[C@]2(C)[C@H]1C(=O)CO [desoximetasone] (10 µM) | 0.067 | 91% (inactive) |
| O=C(NNC(=O)c1ccc(CNS(=O)(=O)c2ccc(F)c(Cl)c2)cc1)c1ccccc1 (10 µM) | -0.0845 | 114% (inactive) |
| CC(C(=O)O)c1ccc2c(c1)CC(=O)c1ccccc1S2 (stereo not given) [zaltoprofen] (10 µM) | 0.241 | 104% (inactive) |
| O=C(Nc1ccccc1)N1CCC(Cc2cnc3ccccc3c2)CC1 (10 µM) | -0.147 | 104% (inactive) |
| CC(=O)N[C@@H](CC(=O)O)C(=O)N[C@@H](CCC(=O)O)C(=O)O [spaglumic-acid] (10 µM) | 0.121 | 88.5% (inactive) |
| NC(=O)NO [hydroxyurea] (10 µM) | 0.223 | 100% (inactive) |
| CC(C)CCNC(=O)[C@H](CC(C)C)NC(=O)[C@H]1O[C@@H]1C(=O)O [loxistatin-acid] (10 µM) | 0.296 | 88% (inactive) |
| O=C(CN1C(=O)C2(CCCC2)NC[C@H]1c1cc(F)cc(F)c1)Nc1ccc2c(c1)C[C@@]1(C2)C(=O)Nc2ncccc21 (10 µM) | 0.0766 | 101% (inactive) |
| CN1C(=O)N(c2cc(Cl)cc(Cl)c2)C(=O)[C@]12CN(c1ccc(C(=O)O)cn1)C[C@H]2c1ccc(C#N)cc1 (10 µM) | 0.0204 | 114% (inactive) |
| O=C(NCCN1CCC2(CC1)C(=O)NCN2c1cccc(F)c1)c1ccc2ccccc2c1 (10 µM) | 0.766 | 26% (active) |
